Activity calls are given as the source filed them.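 The calls were made as follows: active = cells show a rise in impedance after compound treatment, with no numeric cutoff stated; inactive = no rise in impedance seen.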
Molecular target: Relaxin receptor 1 (Homo sapiens) (UniProt Q9HBX9)
Assay: qHTS Assay for Agonists of the Relaxin Receptor RXFP1: Cell Impedance
Settings: HEK293-RXFP1 cell impedance, xCELLigence, 500 nM time course; at 0.5 µM; stronger effect = higher value
Excerpt: The relaxin hormone is involved in the variety of biological functions in normal tissues and diseases. The role of relaxin is well-established in female reproduction and parturition, mammary gland and endometrial development, maintenance of myometrial quiescence during pregnancy. Relaxin signaling through its G protein-coupled receptor (GPCR) RXFP1 results in ECM remodeling through regulation of collagen deposition, cell invasiveness, proliferation and overall tissue homeostasis. […] Recombinant human relaxin (rhRlx) is currently being tested in clinical trials as a protective agent in congestive heart failure, in treating severe preeclampsia, and as an anti-fibrotic agent in systemic sclerosis.
Upon relaxin binding RXFP1 activation leads to the activation of adenylate cyclase (AC) via Gs. cAMP will activate PKA, which phosphorylates many signaling proteins. Thus, detection of cAMP increase is an easy and reliable indication of relaxin receptor activation. To screen for agonists of the relaxin receptor, a HEK293T cell line stably transfected with RXFP1 was used. RXFP1 activation was assayed by changes in cAMP levels as detected with a time-resolved fluorescence energy transfer (TR-FRET) cAMP detection kit.
After the primary screen and rounds of SAR, a probe and analog were identified. It was previously shown that relaxin increases cell impedance in RXFP1 transfected cells. A cell line stably transfected with RXFP1 receptor HEK293-RXFP1 was used for cell impedance assay to confirm relaxin-like properties of the compounds.
NIH Chemical Genomics Center [NCGC]
NIH Molecular Libraries Probe Production Centers Network [MLPCN]
Assay Submitter (PI): Alexander Agoulnik
To equilibrate the plates, 100 microL of test media (DMEM, 1% FBS, 1x Pen/Strep) was added to each well of E Plate 16 (Roche Diagnostics, Indianapolis, IN) and the plate was incubated at room temperature for 30 minutes at which point baseline impedance was measures. Then 20,000 HEK293-RXFP1 cell or HEK293 cells (parental control cell line) were added per well in a volume of 100 microL test media and allowed to sediment at room temperature for 30 minutes. The plate was placed into xCELLigence RTCA DP Instrument in the CO2 incubator overnight to allow the cells to attach. Relaxin (10 ng/mL), vehicle, or compounds 500 nM were added to the wells and the cellular impedance was measured every 10-30 seconds for 1 hour.

Chain of Relaxin receptor 1 (Homo sapiens) (Q9HBX9 whole entry, looked up): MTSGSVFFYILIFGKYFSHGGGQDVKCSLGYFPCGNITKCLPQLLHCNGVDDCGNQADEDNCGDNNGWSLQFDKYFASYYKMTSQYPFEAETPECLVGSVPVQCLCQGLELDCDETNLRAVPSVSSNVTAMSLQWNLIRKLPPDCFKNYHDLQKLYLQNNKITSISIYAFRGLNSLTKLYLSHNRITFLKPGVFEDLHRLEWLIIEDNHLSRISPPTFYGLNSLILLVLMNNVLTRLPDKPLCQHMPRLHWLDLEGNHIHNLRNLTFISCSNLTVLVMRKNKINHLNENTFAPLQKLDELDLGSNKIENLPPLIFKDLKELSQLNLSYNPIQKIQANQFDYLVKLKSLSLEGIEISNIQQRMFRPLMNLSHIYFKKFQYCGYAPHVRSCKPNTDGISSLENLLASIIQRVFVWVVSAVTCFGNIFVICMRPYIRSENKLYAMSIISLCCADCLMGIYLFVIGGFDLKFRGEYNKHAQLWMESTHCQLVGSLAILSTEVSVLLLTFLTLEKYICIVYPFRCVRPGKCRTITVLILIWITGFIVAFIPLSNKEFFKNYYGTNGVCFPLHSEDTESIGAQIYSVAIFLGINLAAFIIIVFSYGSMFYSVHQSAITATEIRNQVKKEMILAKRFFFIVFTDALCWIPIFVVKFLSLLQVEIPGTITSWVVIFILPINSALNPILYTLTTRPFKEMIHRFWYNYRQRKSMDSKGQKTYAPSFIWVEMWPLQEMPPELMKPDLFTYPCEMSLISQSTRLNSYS

Impedance increase (% of relaxin), active:
CC(C)Oc1ccccc1C(=O)Nc1ccccc1C(=O)Nc1cccc(S(=O)(=O)C(F)(F)F)c1 46.7%, CCCCOc1ccccc1C(=O)Nc1ccccc1C(=O)Nc1cccc(S(=O)(=O)C(F)(F)F)c1 39.5%, CCOc1ccccc1C(=O)Nc1ccccc1C(=O)Nc1cccc(S(=O)(=O)C(F)(F)F)c1 31.2%, CCOc1ccccc1C(=O)Nc1ccccc1C(=O)Nc1cccc(C(F)(F)F)c1 67%
